According to PubChem BioAssay AID1159580 (chemical genetic matrix, 2015):
In all, about 5,500 compounds went through this assay and about 2,000 (36%) were called active. Another 18% or so got no clear call; they are omitted. Rule as the data show it: active = normalized growth mostly below about 0.91 (no sharp cut-off); inconclusive = no clear call, values can overlap the other calls; inactive = mostly above about 0.92. The list shows a part of the results.

Test: chemical genetic growth profiling, strain panel (AID 1159580);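 also: tested at 20 µM; growth read once vehicle control cultures reached saturation at 30 °C; 1 = growth at the plate median or of vehicle wells; lower values mean less growth of the strain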
Settings: growth OD

Measured: normalized growth

COc1cc([C@@H]2c3cc4c(cc3C(O[C@@H]3O[C@@H]5CO[C@@H](c6cccs6)OC5[C@H](O)[C@H]3O)C3COC(=O)[C@@H]32)OCO4)cc(OC)c1O (stereo not given in full)
inactive: S. cerevisiae deletion strains, locus YJR066W, strain TOR1, active compounds read low 0.99 | S. cerevisiae deletion strains, locus YKL009W, strain mrt4, active compounds read low 1.03 | S. cerevisiae deletion strains, locus YKL068W, active compounds read low 1.01 | S. cerevisiae deletion strains, locus YKL085W, strain MDH1 (second series), active compounds read low 1 | S. cerevisiae deletion strains, locus YKL085W, strain MDH1, active compounds read low 1 | S. cerevisiae deletion strains, locus YKL160W, strain elf1, active compounds read low 1.05 | S. cerevisiae deletion strains, locus YKL190W, strain CNB1, active compounds read low 0.997 | S. cerevisiae deletion strains, locus YKR001C, strain vps1, active compounds read low 1.02 | S. cerevisiae deletion strains, locus YKR026C, strain gcn3, active compounds read low 0.986 | S. cerevisiae deletion strains, locus YKR091W, strain srl3, active compounds read low 0.998 | S. cerevisiae deletion strains, locus YLL001W, strain dnm1, active compounds read low 1.05 | S. cerevisiae deletion strains, locus YLL026W, active compounds read low 0.984 | S. cerevisiae deletion strains, locus YLL041C, strain sdh2, active compounds read low 0.967 | S. cerevisiae deletion strains, locus YLR027C, strain aat2, active compounds read low 0.985 | S. cerevisiae deletion strains, locus YLR039C, strain RIC1, active compounds read low 1.01 | S. cerevisiae deletion strains, locus YLR058C, strain SHM2, active compounds read low 1 | S. cerevisiae deletion strains, locus YLR102C, strain apc9, active compounds read low 1.02 | S. cerevisiae deletion strains, locus YLR113W, strain HOG1, active compounds read low 1.01 | S. cerevisiae deletion strains, locus YLR221C, strain rsa3, active compounds read low 1.03 | S. cerevisiae deletion strains, locus YLR258W, strain gsy2, active compounds read low 1 | S. cerevisiae deletion strains, locus YLR262C, strain YPT6 (second series), active compounds read low 1 | S. cerevisiae deletion strains, locus YLR262C, strain YPT6, active compounds read low 0.964 | S. cerevisiae deletion strains, locus YLR268W, strain sec22, active compounds read low 1.02 | S. cerevisiae deletion strains, locus YLR320W, strain mms22, active compounds read low 1.01 | S. cerevisiae deletion strains, locus YLR330W, strain CHS5, active compounds read low 0.999 | S. cerevisiae deletion strains, locus YLR342W, strain FKS1 (second series), active compounds read low 1.01 | S. cerevisiae deletion strains, locus YLR342W, strain FKS1, active compounds read low 0.99 | S. cerevisiae deletion strains, locus YLR357W, strain rsc2, active compounds read low 0.98 | S. cerevisiae deletion strains, locus YLR370C, strain arc18, active compounds read low 0.986 | S. cerevisiae deletion strains, locus YLR371W, strain rom2, active compounds read low 1.01 | S. cerevisiae deletion strains, locus YLR384C, strain iki3, active compounds read low 0.97 | S. cerevisiae deletion strains, locus YLR418C, strain cdc73, active compounds read low 1.02 | S. cerevisiae deletion strains, locus YML016C, strain PPZ1, active compounds read low 1 | S. cerevisiae deletion strains, locus YML032C, strain rad52, active compounds read low 0.917 | S. cerevisiae deletion strains, locus YML120C, strain ndi1, active compounds read low 1.02 | S. cerevisiae deletion strains, locus YML124C, strain tub3, active compounds read low 1.01 | S. cerevisiae deletion strains, locus YMR058W, strain fet3, active compounds read low 0.993 | S. cerevisiae deletion strains, locus YMR078C, strain ctf18, active compounds read low 1.01 | S. cerevisiae deletion strains, locus YMR125W, strain sto1, active compounds read low 1.01 | S. cerevisiae deletion strains, locus YMR129W, active compounds read low 0.983 | S. cerevisiae deletion strains, locus YMR205C, strain PFK2, active compounds read low 1.02 | S. cerevisiae deletion strains, locus YMR223W, strain ubp8, active compounds read low 1.02 | S. cerevisiae deletion strains, locus YMR231W, strain pep5, active compounds read low 0.978 | S. cerevisiae deletion strains, locus YMR263W, strain SAP30, active compounds read low 1 | S. cerevisiae deletion strains, locus YMR307W, strain GAS1, active compounds read low 0.933 | S. cerevisiae deletion strains, locus YNL067W, strain RPL9B, active compounds read low 0.998 | S. cerevisiae deletion strains, locus YNL071W, strain lat1, active compounds read low 0.976 | S. cerevisiae deletion strains, locus YNL128W, strain TEP1, active compounds read low 1.02 | S. cerevisiae deletion strains, locus YNL183C, strain NPR1, active compounds read low 0.987 | S. cerevisiae deletion strains, locus YNL209W, strain ssb2, active compounds read low 0.985 | S. cerevisiae deletion strains, locus YNL233W, strain BNI4, active compounds read low 1 | S. cerevisiae deletion strains, locus YNL248C, strain rpa49, active compounds read low 0.999 | S. cerevisiae deletion strains, locus YNL250W, strain rad50, active compounds read low 0.977 | S. cerevisiae deletion strains, locus YNL271C, strain bni1, active compounds read low 1.02 | S. cerevisiae deletion strains, locus YNL298W, strain CLA4, active compounds read low 1.04 | S. cerevisiae deletion strains, locus YNL307C, strain MCK1, active compounds read low 1.03 | S. cerevisiae deletion strains, locus YNL322C, strain KRE1 (second series), active compounds read low 0.994 | S. cerevisiae deletion strains, locus YNR049C, strain mso1, active compounds read low 0.978 | S. cerevisiae deletion strains, locus YNR052C, strain pop2, active compounds read low 1.03 | S. cerevisiae deletion strains, locus YOL006C, strain TOP1, active compounds read low 0.89 | S. cerevisiae deletion strains, locus YOL012C, strain htz1 0.835 | S. cerevisiae deletion strains, locus YOL147C, strain pex11, active compounds read low 1.01 | S. cerevisiae deletion strains, locus YOR001W, strain rrp6, active compounds read low 0.933 | S. cerevisiae deletion strains, locus YOR061W, strain CKA2, active compounds read low 1 | S. cerevisiae deletion strains, locus YOR069W, strain VPS5, active compounds read low 1 | S. cerevisiae deletion strains, locus YOR070C, strain gyp1, active compounds read low 0.991 | S. cerevisiae deletion strains, locus YOR080W, strain dia2, active compounds read low 0.971 | S. cerevisiae deletion strains, locus YOR083W, strain WHI5, active compounds read low 1.05 | S. cerevisiae deletion strains, locus YOR106W, strain vam3, active compounds read low 1.02 | S. cerevisiae deletion strains, locus YOR136W, strain idh2, active compounds read low 1.02 | S. cerevisiae deletion strains, locus YOR144C, strain elg1, active compounds read low 1.01 | S. cerevisiae deletion strains, locus YOR184W, strain ser1, active compounds read low 1.01 | S. cerevisiae deletion strains, locus YOR231W, strain MKK1, active compounds read low 1 | S. cerevisiae deletion strains, locus YOR265W, strain rbl2, active compounds read low 0.985 | S. cerevisiae deletion strains, locus YOR270C, strain vph1, active compounds read low 0.891 | S. cerevisiae deletion strains, locus YOR290C, strain snf2, active compounds read low 0.982 | S. cerevisiae deletion strains, locus YOR316C, strain cot1, active compounds read low 1.03 | S. cerevisiae deletion strains, locus YPL051W, strain arl3, active compounds read low 1.03 | S. cerevisiae deletion strains, locus YPL055C, strain LGE1, active compounds read low 0.996 | S. cerevisiae deletion strains, locus YPL078C, strain atp4, active compounds read low 1.03 | S. cerevisiae deletion strains, locus YPL106C, strain sse1, active compounds read low 1.01 | S. cerevisiae deletion strains, locus YPL240C, strain hsp82, active compounds read low 0.99 | S. cerevisiae deletion strains, locus YPL241C, strain CIN2, active compounds read low 1 | S. cerevisiae deletion strains, locus YPL256C, strain CLN2, active compounds read low 1.03 | S. cerevisiae deletion strains, locus YPR119W, strain clb2, active compounds read low 1.01 | S. cerevisiae deletion strains, locus YPR141C, strain kar3, active compounds read low 1.01 | S. cerevisiae deletion strains, locus YPR163C, strain tif3, active compounds read low 1.03 | S. cerevisiae deletion strains, locus YPR167C, strain met16, active compounds read low 1.02 | S. cerevisiae deletion strains, strain wtn01, active compounds read low 1.03 | S. cerevisiae strains, strain wild type, active compounds read low 1.01
